For 78 molecules, Potency results are on record in PubChem BioAssay AID445 (National Center for Advancing Translational Sciences (NCATS), 2006).

The structures appear in SMILES notation. Among all 110,000 compounds or so, about 40 (0.04%) were called active. A call without a number means that no potency is given here. Inconclusive results (about 22%) are left out. This is one part of a sample in which actives are shown more often than they occur. Calls follow the shape of the dose curve; as a rule, active = well fitted curve in the direction sought with a large enough effect in the signal ratio (not every such curve was filed as active); inconclusive = small, poorly fitted or top-dose-only effect, or a change in a side signal; inactive = flat fitted curve, though single readings scatter; the % refers to the signal ratio.
Potency is read from the fitted curve at half-maximal effect.

The assay is described as follows: IkB Signaling. Conditions: ABC-DLBCL IkBa-CBG/CBR dual luciferase ratio, 4 h; series mostly up to 57.1 µM. From the text: NIH Molecular Libraries Screening Centers Network [MLSCN]
NIH Chemical Genomics Center [NCGC]
Nuclear factor kappa-B (NF-kappa-B) plays an important role in normal B cell development and survival. Diffuse large B cell lymphoma (DLBCL) is the most commonly observed type of non-Hodgkin's lymphoma. Gene expression analysis has identified an activated B cell-like subtype of DLBCL (ABC-DLBCL) which expresses known NF-kappa-B target genes. […] However, targets upstream of IKK have been largely unexplored and so nodes upstream of IKK in the NF-kappa-B pathway remain untested due to the lack of chemical probes.
A cell-sensor assay for I-kappa-B-alpha stabilization was developed with NIH investigator Dr. R. Eric Davis in Dr. Louis M. Staudt's laboratory. The assay uses green (CBG68) and red (CBR) emitting beetle luciferases [Chroma-Glo(TM) developed by Promega Corp.] where the green luciferase is fused to I-kappa-B-alpha and the red luciferase is present in its native state. Both luciferase genes are stably present in the OCI-Ly3 human ABC DLBCL cell line, but their expression is under the control of tetracycline-inducible promoters. Following the addition of doxycycline to induce expression of the luciferases, the green luminescence in control cultures rises only slowly because the CBG fusion partner I-kappa-B-alpha is targeted by IKK activity for rapid degradation. In contrast, green luminescence rises rapidly in the presence of proteasome inhibitors or IKK inhibitors. The rise in red luminescence of CBR is not affected by proteasome or IKK inhibitors, and serves as normalization for cell number and nonspecific effects. Compounds were screened as a concentration-titration series that ranged from 57 uM to 0.7 nM.
NCGC Assay Protocol Summary:
Cells were seeded in 1536-well plates at 5000 cells/3ul in IMDM medium containing 0.5% FBS, w/o phenol red, L-glutamine, 25 mM HEPES, 3 mg/ml sodium bicarbonate. After centrifugation for 1 min. at 1000 rpm, 23 nl of compounds or DMSO were delivered to each well using a pin tool. Then 1ul 80ng/ml doxycycline was dispensed into white solid 1536-well plates and the plates were incubated at 37C/5% C02 in a cell incubator for 4 hrs. Then 4 ul Chroma-Glo luminescent substrate mix (Promega) was added to each well. The plate was incubated at R.T. for 10-15 min. The plates were measured on a ViewLux plate reader for green luminescence (540/20 nm filter) and red luminescence (618/8 nm filter). The green and red luminescent signals were corrected for red and green luminescence filter overlap using previously determined filter calibration constants (determined using the procedure outlined in the Promega Technical Manual). The %Activity was determined from the ratio of corrected green/red luminescent values. Green luminescent and ratio %Activity was determined by normalizing to the difference in signal between basal cells (0% Activity) and cells incubated with 10 uM of the proteasome inhibitor MG-132 (100% Activity). Red luminescent %Activity was normalized to the difference between red luminesence in basal cells (0%Activity) and zero luminescence (-100% Activity).
Concentration-response curves were fitted to the signals arising from the green luminescence (I-kappa-B-alpha-luciferase fusion; IkB-luc) and the red luminescence (unfused luciferase; luc) as well as the calculated ratio. The concentration-effect curves were then classified based on curve quality (r2), response magnitude and degree of measured activity. Compounds were then categorized based on their concentration-response curves for all three datasets (Ikb-luc, luc and ratio).
Keywords: IKK, I-kappa-B, IkB, IkBa, cytotoxicity, luminescence, MLSMR, MLSCN, NIH Roadmap, qHTS, NCGC
Regarding `CCOc1ccc(CCNC(=O)c2c(C)oc3ncn(C)c(=O)c23)cc1`, the Potency result is “inactive”. Turning to `Cc1ccc(S(=O)(=O)c2nnn3c2nc(N2CCN(c4ccccc4F)CC2)c2cc(Cl)ccc23)cc1C`, the Potency result is “inactive”. Under `CCCN1CCN(CCCNC(=O)c2cnn(-c3ccc(C)cc3)c2-n2cccc2)CC1` stands “inactive”; under `O=C(NCCCO)C(=O)Nc1c2c(nn1-c1ccccc1)CSC2`, “inactive”; under `CC1=C(c2ccc(C)c(C)c2)S(=O)(=O)NC1=NCc1ccccc1Cl`, “inactive”. Regarding `CCOc1ccccc1CNC(=O)c1cnc2c(-c3ccc(OCC)c(OCC)c3)c(C)nn2c1C`, the Potency entry was “inactive”.

Consider `CCOc1ccc(N(CC)S(=O)(=O)N2CCCC(C(=O)NCc3ccc(Cl)cc3)C2)cc1` (stereo not drawn), for which the Potency entry was “inactive”. `COC(=O)c1ccc(NC(=O)CCc2c(C)nn(-c3ccc(N4CCCC4)nn3)c2C)cc1`: the Potency entry is “inactive”. Under `CC(NC(=O)CCc1cn(Cc2ccccc2Cl)c2ccccc12)c1ccccc1` (stereo not drawn) stands “inactive”; under `Cc1cc2oc(C(=O)N(Cc3ccc(Cl)cc3)Cc3ccco3)c(C)c2cc1Cl`, “inactive”; under `Cc1ccc(S(=O)(=O)n2nc(-c3ccc(Cl)cc3)nc2NCc2ccccc2)cc1`, “inactive”.

For `O=C1Cc2cc(S(=O)(=O)Nc3ccc(OC(F)(F)F)cc3)cc3c2N1CCC3`, the Potency entry was “inactive”. As to `CCCCNC(=O)c1ccc2c(c1)NC(=O)C(C(C)C)N2` (stereo not drawn), the Potency entry was “inactive”. Turning to `CCCOC(=O)Cc1c(O)c2ccccc2[nH]c1=O`, the Potency entry is “inactive”. As for `COCCCNC(=O)c1c(NC(=O)c2cc(=O)c3cc(C)c(C)cc3o2)sc2c1CCCC2`, the entry is “inactive”.

`Cc1cc(OC(C)C(=O)Nc2sc3c(c2C(N)=O)CCCC3)ccc1Cl` (stereo not drawn): the Potency result was “inactive”. As to `Cc1ccc(NC(=O)Cn2nnc3sc4c(c3c2=O)CCC(C)C4)cc1` (stereo not drawn), the Potency entry is “inactive”. As for `COc1ccc(N2CCN(C(=O)c3ccc4c(Cl)c5c(nc4c3)CCCC5)CC2)cc1`, the entry is “inactive”. For `CCc1cc2c(cc3c(=O)n(CC(=O)N4CCN(c5cc(Cl)ccc5C)CC4)ncn32)s1`, the Potency result is “inactive”. Consider `CCOc1ccc(NC(=O)CCC(=O)N2CC(C)Oc3ccc(C)cc32)cc1` (stereo not drawn), for which the Potency result was “inactive”. As to `Cc1cc(C)cc(NC(=O)c2cnc3sc(N4CCCC4)nn3c2=O)c1`, the Potency result was “inactive”. As to `COc1cccc(CNC(=O)C2CCC(CNS(=O)(=O)c3cccs3)CC2)c1` (stereo not drawn), the Potency entry was “inactive”. Under `CCN(CC)c1ccc(NS(=O)(=O)c2cc(-c3cc(C)no3)ccc2C)c(C)c1` stands “inactive”; under `CCCC(=O)N1CCN(c2nc3c(OC)ccc(C)c3s2)CC1`, “inactive”; under `COc1ccc(C2NC(=O)N(C)C3=C2C(=O)N(c2ccc(C(=O)O)cc2)C3)cc1` (stereo not drawn), “inactive”.

As for `CCOc1ccc(NC(=O)Cn2c(C)ccc(C#N)c2=O)cc1`, the Potency entry was “inactive”. Take `COc1ccc(S(=O)(=O)N2CCCCC2)cc1C(=O)NC1CCS(=O)(=O)C1` (stereo not drawn): the Potency result is “inactive”. Consider `CCN1CCN(CCCNC(=O)c2cnn(-c3ccc(C)cc3C)c2C2CCN(C(=O)OC(C)(C)C)CC2)CC1`, for which the Potency result was “inactive”. In the case of `COc1cc(NC(=O)C2=CC(c3ccco3)=NS(=O)(=O)N2C)cc(OC)c1OC`, the Potency result was “inactive”. `O=C1CC(c2nnc(Cc3ccc(Cl)cc3)o2)CN1c1ccccc1` (stereo not drawn): the Potency result is “inactive”. Consider `CCS(=O)(=O)N1CCC(n2c(C)nc3cccnc32)CC1`, for which the Potency result is “inactive”. Take `COc1cc(OC)c(OC)cc1/C=C/c1nc2ccccc2c(=O)n1-c1ccc(Br)c(C)c1`: the Potency entry was “inactive”. For `OCc1cnc(SCc2ccc(F)cc2)n1Cc1ccc(F)cc1`, the Potency result was “inactive”. Consider `CCCNC(=O)c1ccc2c(c1)ncn2-c1ccc(C)cc1C`, for which the Potency result was “inactive”.

On to `CC(C)(C)OC(=O)N1CCC(c2c(C(=O)NCc3ccccn3)cnn2-c2ccc(F)cc2)CC1`, for which the Potency result was “inactive”. Under `Cc1cc2c(cc1S(=O)(=O)CCC(=O)Nc1ccc(OC(F)(F)F)cc1)OCC(=O)N2` stands “inactive”. Take `Cc1ccccc1OCC(=O)Nc1c(C(=O)Nc2ccccc2F)oc2ccccc12`: the Potency entry is “inactive”. As for `CCOc1ccc(OCC)c(Nc2nc3ccccc3n3nnnc23)c1`, the entry is “inactive”. As to `COc1ccc(-c2nn(CC(=O)NC3CCCC3)c3c2cnc2ccc(F)cc23)cc1`, the Potency entry was “inactive”. In the case of `CCc1nc2onc(C)c2c(=O)n1CC(=O)O`, the Potency result is “inactive”. With `Cc1ccc(S(=O)(=O)N2CCc3cc(C(=O)Nc4ccc(Cl)cc4C)ccc32)cc1`, the Potency result is “inactive”. `CCOc1ccccc1NC(=O)Cn1c(=O)n(Cc2ccco2)c(=O)c2sc3ccccc3c21`: the Potency result is “inactive”. Under `Cc1cccc(Nc2cc(C)nc(-n3nc(C)cc3C)n2)c1` stands “inactive”; under `COc1ccc(CNc2nc(-c3ccccc3)nn2C(=O)c2ccccc2OC)cc1`, “inactive”. Under `COCC(C)NS(=O)(=O)c1ccc(N2CCCCS2(=O)=O)cc1` (stereo not drawn) stands “inactive”. As to `O=C(NCCCO)c1nn(-c2ccc(Cl)cc2)nc1CO`, the Potency result was “inactive”. In the case of `Cc1cccc(NC(=O)CSc2nc3c([nH]c4ccccc43)c(=O)n2-c2cc(C)cc(C)c2)c1`, the Potency entry is “inactive”. As to `CC(=O)N1CCCc2cc(S(=O)(=O)Nc3ccc(Cl)cc3F)ccc21`, the Potency entry is “inactive”.

Consider `Cc1cccc(-n2c(SCC(N)=O)nc3c(oc4ccccc43)c2=O)c1`, for which the Potency entry is “inactive”. As to `Cc1oc2c(c1C(=O)Nc1ccc(F)c(F)c1)C1=NCCN1C=N2`, the Potency result is “inactive”. As for `Cc1ccccc1CN1CCC(CNC(=O)c2c(C)oc3ncnc(N4CCCCC4)c23)CC1`, the entry is “inactive”; as for `CCCCN(CC)CCCNC(=O)c1nn(C)c2c1CSc1ccccc1-2`, “inactive”; as for `Cc1ccc(CNC(=O)CCC(=O)N2Cc3ccccc3Oc3ncccc32)cc1`, “inactive”. As for `CC(=O)c1ccc(Oc2cc(C)nc(-n3nc(C)cc3C)n2)cc1`, the Potency is 6.31 µM (active).

Take `NC(=O)C1CCN(C(=O)c2cccc(NC(=O)c3nsc4ccccc34)c2)CC1`: the Potency result was “inactive”.

For `CCN(CCCNC(=O)c1c(C)oc2ncn(CC(C)C)c(=O)c12)Cc1ccccc1`, the Potency entry was “inactive”. Regarding `CCn1c2c(c(=O)n3ncc(C(=O)N4CCN(c5ccccc5)CC4)c13)CN(Cc1ccc(OC)cc1)CC2`, the Potency result was “inactive”. `COc1ccc(CNS(=O)(=O)c2ccc(-c3cnc(C4CC4)o3)cc2)cc1`: the Potency entry is “inactive”. As to `Cc1ccc2sc(N(Cc3cccnc3)C(=O)C3COc4ccccc4O3)nc2c1C` (stereo not drawn), the Potency entry was “inactive”. For `O=C(NCc1ccc(F)cc1)c1ccc2nc(N3CCCCC3)sc2c1`, the Potency entry is “inactive”. As to `CCN(CC)CCNC(=O)CN1N=C(c2ccc(OC)cc2)CCC1=O`, the Potency result was “inactive”. Consider `O=C(NC1CC(=O)N(c2ccc(F)cc2)C1)c1cccs1` (stereo not drawn), for which the Potency result was “inactive”.

Turning to `CCc1nn(CCCC(=O)NC(C)c2ccccc2)c(=O)c2cc3occc3n12` (stereo not drawn), the Potency entry is “inactive”. As to `Cc1cc(C)c2oc(C(=O)Nc3ccc(S(=O)(=O)N4CCCCCC4)cc3)cc(=O)c2c1`, the Potency entry is “inactive”. Consider `CCOC(=O)c1scc(-c2ccc(C)cc2)c1S(=O)(=O)Nc1cc(C)ccc1C`, for which the Potency result was “inactive”.

For the molecule `O=C(NCCc1ccccc1)c1ccc2c(c1)N(Cc1ccccc1)C(=O)c1ccccc1S2(=O)=O`, the Potency result is “inactive”. As for `CCC1=Nc2cc(C(=O)NCCCOC(C)C)ccc2Sc2ccc(C)cc21`, the Potency result is “inactive”. Consider `Cc1ccc(NC2=C(c3ccc(C(F)(F)F)cc3)C(=O)c3ccccc32)cc1F`, for which the Potency result was “inactive”. Under `COCCNC(=O)c1cc(-c2cccc(Cl)c2)on1` stands “inactive”; under `O=C1OC(C(=O)Nc2cccc(Br)c2)Cc2ccccc21` (stereo not drawn), “inactive”.

Take `CC(=O)Nc1ccc2nc(SCCOc3cc(C)cc(C)c3)sc2c1`: the Potency result was “inactive”. On to `Cc1cc(C)cc(NS(=O)(=O)c2ccc(-c3cc(C)no3)s2)c1`, for which the Potency result is “inactive”.

Regarding `COC(=O)c1ccccc1NC(=O)c1cnn(-c2ccc(F)cc2)c1-n1cccc1`, the Potency entry is “inactive”. Take `COc1ccc(-n2c(SC)nc3sc4c(c3c2=O)CCN(C(C)=O)C4)cc1`: the Potency entry is “inactive”.

Take `CCOc1ccc(N(CC)C(=O)c2noc3c2COc2ccc(C)cc2-3)cc1`: the Potency entry was “inactive”. Regarding `Cc1nc2nc(SCC(=O)N(Cc3ccccc3)C(C)C)nn2c(C)c1Cc1ccccc1Cl`, the Potency entry is “inactive”. With `CCCCC(=O)OC1=CN(Cc2ccccc2)S(=O)(=O)c2ccccc21`, the Potency result is “inactive”.

`COc1ccccc1-c1noc(-c2ccc(NCc3ccccc3)c([N+](=O)[O-])c2)n1`: the Potency entry was “inactive”.
